Results on 49 molecules are retold here after PubChem BioAssay.

Test [1] concerns the target Tumor necrosis factor receptor superfamily member 10B (Homo sapiens) (UniProt O14763). Kind of test: caspase-8 TRAIL sensitization, hit retest, confirmation, cell-based, NB7+caspase-8, with/without TRAIL, luminescence panel (AID 651596). To be noted: NB7 neuroblastoma + caspase-8, TRAIL sensitization, luminescence viability, with TRAIL, mean of runs, at 10 µM, stronger effect = higher value.

Test in test [2]: as above
To be noted: NB7 neuroblastoma + caspase-8, without TRAIL, luminescence viability, without TRAIL, mean of runs, at 10 µM.

Sequence of Tumor necrosis factor receptor superfamily member 10B (Homo sapiens) (O14763 whole entry, looked up): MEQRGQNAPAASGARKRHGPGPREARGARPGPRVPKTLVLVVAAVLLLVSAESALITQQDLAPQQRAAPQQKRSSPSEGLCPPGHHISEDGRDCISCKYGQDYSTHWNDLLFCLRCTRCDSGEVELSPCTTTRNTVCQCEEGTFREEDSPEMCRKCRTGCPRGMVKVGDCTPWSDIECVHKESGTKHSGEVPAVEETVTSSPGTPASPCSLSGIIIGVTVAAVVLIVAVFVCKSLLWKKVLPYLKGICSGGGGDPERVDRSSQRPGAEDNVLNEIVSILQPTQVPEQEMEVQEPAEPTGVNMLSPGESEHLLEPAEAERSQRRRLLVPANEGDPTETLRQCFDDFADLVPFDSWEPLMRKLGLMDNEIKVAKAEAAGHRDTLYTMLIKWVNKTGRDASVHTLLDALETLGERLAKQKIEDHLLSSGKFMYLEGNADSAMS

As for `COc1cccc(-c2nnc(-c3ccc(C)o3)o2)c1`, the activity amounted to 64.9% in test [1] and 65.2% in test [2].

For the molecule `O=C(c1cc(-c2ccc3c(c2)OCO3)on1)N1CCCCC1`, the activity worked out at 53.4% in test [1] and 48.9% in test [2].

With `CC(C)CC(NC(=O)c1ccc(Cl)cc1)C(=O)OCC(=O)c1ccc2c(c1)NC(=O)CO2` (stereo not drawn), the figures for the activity in test [1] and in test [2] were 71.7% and 97.4%, respectively.

Turning to `Cc1ccc(S(=O)(=O)N2CCCCC2)cc1NC(=O)Cn1ncc(Cl)c(Cl)c1=O`, the activity was 98.7% in test [1] and 99.3% in test [2].

For the molecule `CCOC(=O)c1cc([N+](=O)[O-])cc([N+](=O)[O-])c1Sc1ncnc2nc[nH]c12`, the figures for the activity in test [1] and in test [2] were 51.5% and 71.2%, respectively.

As for `CC(C)(C)OC(=O)NCc1ccc(CNC(=O)c2[nH]cnc2C(=O)Nc2ccccc2F)cc1`, the values for the activity in test [1] and in test [2] were 43.6% and 34.9%, respectively.

In the case of `Nc1nc(-c2ccc(-c3ccccc3)cc2)cs1`, the activity in test [1] was 51.2%; in test [2] it was 50.7%.

Regarding `COc1ccc(-c2cn3cc(C)ccc3n2)cc1OC`, the values for the activity in test [1] and in test [2] were 74.7% and 77%, respectively.

As for `CCCCCCCCC(c1nc2ccccc2[nH]1)N1CCN=C1c1cc2ccccc2[nH]1` (stereo not drawn), the activity in test [1] amounted to 54.9%; in test [2], 84.8%.

Consider `COc1ccc(-c2sc3ccccc3c2-c2ccc(OCCN(C)C)cc2)cc1`, for which the results for the activity in test [1] and in test [2] were 52.4% and 73.6%, respectively.

`CCCCCCc1cc2cc(C(=O)Nc3ccc(OC)cc3)c(=O)oc2cc1O`: the activity came out at 36% in test [1] and 32.5% in test [2].

As for `Cc1ccc(C2=NN(C(=O)CCl)C(c3ccco3)C2)o1` (stereo not drawn), the results for the activity in test [1] and in test [2] were 98.5% and 98.2%, respectively.

For the molecule `CCOc1ccc(C(=O)Nc2nnc(SCC(=O)NCC3CCCO3)s2)cc1` (stereo not drawn), the activity in test [1] is 96.1%; in test [2], 96.3%.

As to `COc1cccc(C(=O)Nc2nc3ccccc3[nH]2)c1`, the figures for the activity in test [1] and in test [2] were 91% and 85.3%, respectively.

In the case of `C/C(=N\Nc1cccc2cccnc12)c1ccccn1`, the activity came out at 69.8% in test [1] and 59.6% in test [2].

Regarding `Brc1nc(-c2ccccc2)nc(-c2ccccc2)c1Br`, the activity in test [1] turned out to be 98.9%; in test [2] it was 99.2%.

On to `O=[N+]([O-])c1cc(S(=O)(=O)N2CCCCCC2)ccc1F`, for which the activity in test [1] is 83.9%; in test [2] it was 72.6%.

Regarding `c1ccc(COc2ncnc3c2ncn3CCCNCC(c2ccccc2)c2ccccc2)cc1`, the activity in test [1] amounted to 18.2%; in test [2], 41.5%.

As for `O=C(COc1ccccc1)Nc1cccc(-c2ccc(N3CCOCC3)nn2)c1`, the activity in test [1] is 72.7%; in test [2] it was 77.8%.

As for `O=c1c(-c2ccc3c(c2)OCCO3)coc2cc(OC3OC(CO)C(O)C(O)C3O)ccc12` (stereo not drawn), the activity in test [1] was 51.8%; in test [2], 53.9%.

In the case of `O=C(CCl)N(c1ccccc1)c1ccccc1`, the results for the activity in test [1] and in test [2] were 99.2% and 99%, respectively.

Consider `Fc1cccc2sc(Nc3nc4cc5c(cc4s3)OCCO5)nc12`, for which the activity in test [1] is 40.2%; in test [2], 28.4%.

Regarding `COc1ccc(/C=C/C(=O)c2ccc([N+](=O)[O-])o2)cc1`, the activity in test [1] came out at 35.2%; in test [2], 80.8%.

Consider `CCn1nnc(NC(=O)c2ccc(C(C)(C)C)cc2)n1`, for which the activity amounted to 69.1% in test [1] and 75.2% in test [2].

Consider `CN(C)CC(O)c1ccc(C=Cc2ccc(Cl)cc2)cc1` (stereo not drawn), for which the activity in test [1] came out at 98.3%; in test [2], 97.2%.

Turning to `C/C(=N\NC(=O)c1ccc(F)cc1)c1ccccn1`, the activity in test [1] stood at 44.9%; in test [2], 61.7%.

On to `COc1ccc(C(C(=O)NC2CCCCC2)N(C(=O)CCl)c2ccccc2Cl)cc1` (stereo not drawn), for which the values for the activity in test [1] and in test [2] were 98.8% and 97.2%, respectively.

For the molecule `O=C(N/N=C/C=C/c1ccccc1)c1cc2c(ccc3ccccc32)o1`, the activity amounted to 62.1% in test [1] and 56.4% in test [2].

Take `COc1cccc(NC(=O)c2cc3ccccc3o/c2=N\O)c1`: the activity in test [1] was 65%; in test [2], 64.6%.

As to `O=C(Oc1cccc(/C=N/NC(=O)c2ccccn2)c1)c1ccc([N+](=O)[O-])cc1`, the activity amounted to 42.9% in test [1] and 20.2% in test [2].

For `C(=N\NC1=Nc2cccc3cccc1c23)/c1ccccn1`, the activity in test [1] worked out at 50.6%; in test [2], 43%.

For `CCC(C)N(CC(=O)Nc1cccc(C)c1C)C(=O)CCl` (stereo not drawn), the activity in test [1] came out at 99.5%; in test [2] it was 99.3%.

As to `Cc1nc2ccc(-c3nc4cc(N)ccc4o3)cc2[nH]1`, the activity in test [1] is 59.7%; in test [2] it was 57.4%.

As to `O=C(Oc1ccc2ccccc2c1Cl)N1CCCCCC1`, the results for the activity in test [1] and in test [2] were 20.1% and 12.2%, respectively.

As to `CCC(=O)Nc1ccc(NC(=O)c2ccco2)cc1`, the activity in test [1] was found to be 35.1%; in test [2], 41.4%.

For `C/C(=N\NC(=O)c1cc(O)ccc1O)c1cccc(NC(=O)c2ccc(Cl)cc2)c1`, the activity in test [1] amounted to 40.8%; in test [2], 24.6%.

Regarding `Cn1cnc([N+](=O)[O-])c1Sc1nc(N)nc2c1ncn2C1OC(CO)C(O)C1O` (stereo not drawn), the values for the activity in test [1] and in test [2] were 66.8% and 75.4%, respectively.

Consider `CCOc1ccc(/C=C/C(=O)c2c(O)cc(C)oc2=O)cc1`, for which the activity was 74.8% in test [1] and 77.8% in test [2].

As for `COc1ccc(-c2cc(CNc3nc(NC(C)C)nc4cc(-c5ccccc5)sc34)on2)cc1`, the activity in test [1] was 91.6%; in test [2], 92.4%.

On to `C/C(=N\NC(=O)c1ccc(O)cc1)c1cccc(NC(=O)c2ccccc2C)c1`, for which the activity in test [1] stood at 59.9%; in test [2], 61.3%.

Take `CCCn1c(Nc2nc3ccccc3n2C)nc2ccccc21`: the figures for the activity in test [1] and in test [2] were 38.1% and 50.4%, respectively.

As for `COc1ccc(C(C(=O)NC2CCCCC2)N(C(=O)CCl)c2ccc(C)cc2)cc1` (stereo not drawn), the activity is 99.5% in test [1] and 99.3% in test [2].

Consider `Cn1c(-c2ccccc2)cc2onc(-c3ccccc3)c2c1=O`, for which the activity is 85.5% in test [1] and 85.7% in test [2].

As for `CCCCOc1ccc(-c2nc(=S)[nH][nH]2)cc1`, the activity was 67.1% in test [1] and 66.6% in test [2].

`Fc1ccccc1-c1ccc(/C=N/Nc2nc3ccccc3[nH]2)o1`: the figures for the activity in test [1] and in test [2] were 82.7% and 79.2%, respectively.

In the case of `Cc1nn(Cc2ccc(Cl)cc2Cl)c(C)c1NC(=O)CCl`, the activity in test [1] amounted to 95.8%; in test [2], 97.8%.

Consider `C/C(=N\NC(=O)c1ccccc1O)c1ccc(Br)s1`, for which the results for the activity in test [1] and in test [2] were 57.8% and 69.5%, respectively.

For the molecule `O=C(/C=C\Nc1ccccn1)c1ccccc1`, the activity in test [1] was 55.4%; in test [2], 53.2%.

For `O=C1Nc2ccccc2N(C(=O)c2c(F)cccc2F)C1c1nc2ccccc2[nH]1` (stereo not drawn), the activity in test [1] turned out to be 47.6%; in test [2] it was 60.3%.
